# Assay outcomes deposited in PubChem BioAssay by National Center for Advancing Translational Sciences (NCATS).
# HT1080 IDH1KD tx: qHTS for induction of synthetic lethality in tumor cells producing 2HG: qHTS for the HT-1080-IDH1KD cell line; HT-1080 IDH1 knockdown viability, ATP luminescence, 48 h; 360,000 tested, 2% active; Potency, µM (doses to about 46.1 µM), without a hit: top-dose activity, negative = toxicity, actives largely listed as cytotoxic;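 note: potency is the fitted concentration of half-maximal effect; 0% = DMSO wells and -100% = cell-free medium wells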
#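 Viability of IDH1-knockdown HT-1080 fibrosarcoma cells was assessed by CellTiter-Glo after 48 h at 37 °C with titrated compound; concentration-effect curves were classified by fit quality and response size.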
# DT40 TDP1 CPT: qHTS for Inhibitors of human tyrosyl-DNA phosphodiesterase 1 (TDP1): qHTS in cells in presence of CPT; AID 686979, 2013; Potency, µM (highest dose often 46.2 µM), for the others: at the top dose activity change, negative = growth inhibition, hits mostly inhibitors; chicken DT40 Tdp1-/-;hTDP1 cells + 20 nM CPT, ATP luminescence, 48 h; 420,000 tested, 12% active; note: potency is the fitted concentration of half-maximal effect; nearly all actives have a fitted effect of over 55% in size
#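 Cell growth measured by CellTiter-Glo luminescence after a minimum 48 h, 37 C compound exposure with 20 nM CPT in Tdp1-knockout DT40 cells stably expressing hTDP1, seeded 400/well; qHTS titration format.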
# TDP1 cell noCPT: qHTS for Inhibitors of human tyrosyl-DNA phosphodiesterase 1 (TDP1): qHTS in cells in absence of CPT | DT40 Tdp1-/- hTDP1 cells, no CPT, ATP luminescence, 48 h | Potency, µM (series often up to 46.2 µM), without a hit: at the highest dose activity change, negative = growth inhibition, most hits filed as inhibitors | 420,000 tested, 15% active | AID 686978, 2013; note: potency is the fitted concentration of half-maximal effect; nearly all actives have a fitted effect of over 55% in size
#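 Stably hTDP1-transfected Tdp1-null chicken DT40 cells were treated with library compounds minus camptothecin and grown for at least 48 hr at 37 °C, after which cellular ATP was quantified by luminescence.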
# ELG1 repair inh: qHTS screen for small molecules that inhibit ELG1-dependent DNA repair in human embryonic kidney (HEK293T) cells expressing luciferase-tagged ELG1; HEK293T ELG1-luciferase reporter, luminescence, 16 h; DNA damage induced by 5-fluorouridine; Potency, µM (titrated, usually from 46.1 µM), without a hit: at the top dose activity change, negative = inhibition, actives largely listed as inhibitors; 330,000 tested, 2.3% active; AID 504467, 2011; note: potency is the fitted concentration of half-maximal effect; nearly all actives have a fitted effect of over 55% in size
#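 Overnight (16 hr) co-exposure of 2,000 cells/well to 5-fluorouridine and compound at 37 °C preceded detection. Luciferase was quantified via ONE-Glo luminescence; loss of signal denotes inhibition.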
# HT1080-NT tox: qHTS for induction of synthetic lethality in tumor cells producing 2HG: qHTS for the HT-1080-NT fibrosarcoma cell line | HT-1080-NT fibrosarcoma viability, CellTiter-Glo ATP luminescence, 48 h | Potency, µM (top dose mostly 46.1 µM), for the others: at the highest dose activity, negative = less viability, hits mostly cytotoxic | 360,000 tested, 1.6% active;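 note: NT is the 2HG producing partner of a matched IDH1 knockdown line; potency is the fitted concentration of half-maximal effect; 0% = DMSO-treated cells and -100% = media-only wells without cells; nearly all actives have a fitted effect of over 55% in size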
#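 Viability by CellTiter-Glo luminescence after 48 h compound exposure at 37C of HT-1080-NT cells (750/well, RPMI, 5% FBS). % activity scaled between DMSO wells and medium-only wells, then curve-fitted and categorized by curve class.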
# IL1B secr inh: qHTS for Inhibitors of Inflammasome Signaling: IL-1-beta AlphaLISA Primary Screen; THP-1 LPS/ATP IL-1B secretion, AlphaLISA, 16 h; stronger effect = lower value; activity change, % at 57.5 µM; 360,000 tested, 4.7% active; in the data active = activity change below about -50%; inconclusive = mostly about -30% to -49%
#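 THP-1 cells pretreated 1 hr with compounds (up to 57.5 uM final), then stimulated with LPS (250 ng/mL final) plus ATP (1.25 mM final); secreted IL-1B measured by AlphaLISA after 16 hr, decreased signal indicating inhibition.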
# An asterisk follows results filed as active; ? = inconclusive; · = no result shown; [ ] = dose if it differs, or a comment. Compounds with a hit are over-represented: about 19% of the library has one in this group of screens. Unless noted, calls come from the whole dose curve; as a rule, active = well fitted curve in the direction sought with a large enough effect; inconclusive = small, poorly fitted or top-dose-only effect, or another doubt; inactive = no such curve, though single readings can be large; an effect the other way counts as inactive or inconclusive. Unless noted, % is set by controls: 0 for no effect and ±100 for the full control effect.
SMILES,HT1080 IDH1KD tx,DT40 TDP1 CPT,TDP1 cell noCPT,ELG1 repair inh,HT1080-NT tox,IL1B secr inh
COc1cccc(C(=O)Nc2ncc3c(n2)CC(c2ccc(OC)cc2OC)CC3=O)c1 (stereo unspecified),7.9µM*,2.9µM*,4.1µM*,?,7.9µM*,17
CC1CCC(C(=O)NC(C(=O)N2CCc3ccccc3C2)C(C)C)CC1 (stereo unspecified),-10%,16µM*,?,-13%,-9%,9
CSc1ccccc1NC(=O)CN(C)C(=O)/C=C/c1ccccc1,3%,-3%,-14%,-1%,-6%,-7
COc1cccc(NC(=O)COC(=O)CCS(=O)(=O)c2ccc(C)cc2)c1,20%,-2%,11%,23%,18%,21
O=C(CCc1nc2ccccc2c(=O)[nH]1)OCC(=O)N1CCc2ccccc21,-1%,17%,0%,28%,0%,25
CC(C)c1ccc(/C=N/n2c(-c3ccccc3)n[nH]c2=S)cc1,-3%,?,?,-11%,1%,12
O=C(NCCC1CCCCN1S(=O)(=O)c1ccccc1)C(=O)NCc1ccncc1 (stereo unspecified),0%,6%,?,-22%,-5%,-2
COCCNS(=O)(=O)c1ccc(Cl)c(C(=O)NC2CCN(Cc3ccccc3)CC2)c1,1%,-9%,-28%,-3%,8%,5
O=C(O)[C@@H]1[C@H]2C[C@H]3c4[nH]c5ccccc5c4CCN3C[C@@H]2CC[C@@H]1O,10%,-9%,-1%,9%,5%,12
O=C(C[n+]1cccc(Br)c1)c1ccc(O)c(O)c1,·,1%,-19%,·,·,·
Cc1ccc(S(=O)(=O)N2CCC(C(=O)N3CCCCCCC3)CC2)cc1C,-17%,16µM*,?,·,0%,-15
COc1ccc(OCC(=O)Nc2ncc3c(n2)CC(C)(C)CC3=O)cc1,3%,1%,-6%,-1%,4%,12
O=C(C1CCN(S(=O)(=O)N2CCC3(CC2)OCCO3)CC1)N1CCc2ccccc2C1,-3%,?,16µM*,?,3%,29
CCOC(=O)c1cnc(Nc2ccccc2)nc1C(F)(F)F,-15%,-20%,?,?,-5%,5
N#C/C(=C(/O)c1ccc2c(c1)OCO2)c1nc2cc(C(F)(F)F)ccc2s1,?,10µM*,15µM*,-17%,?,-54*
Cc1ccccc1C(=O)N[C@H](C(=O)Nc1ccc(Cl)c(Cl)c1)C(C)C,-13%,-18%,-29%,?,-22%,36
CN(C)CCNC(=O)c1c(NC(=O)c2ccccc2)sc2c1CCCC2,-12%,?,26µM*,-2%,-11%,·
COc1ccc(C(CNC(=O)c2oc3cc(Br)ccc3c2C)N2CCCCC2)cc1 (stereo unspecified),5%,16µM*,23µM*,-7%,4%,11
COCCN1CCN(C(=O)C2CCC(=O)N(Cc3cccc(C(F)(F)F)c3)C2)CC1 (stereo unspecified),7%,-4%,5%,9%,0%,0
COc1ccc(NC(=O)c2cccs2)cc1,-5%,-15%,?,?,-8%,-1
COc1ccc(-c2cnc3c(NC=O)cc(-c4ccoc4)cn23)cc1OC,?,5.2µM*,2.9µM*,·,?,-23
COc1ccc2nc3sc(C(=O)Nc4cc(Cl)c(OC)cc4OC)cc3cc2c1,·,?,5.8µM*,·,·,·
COc1ccccc1C1CC(c2ccc(Cl)cc2)Nc2nc(N)nn21 (stereo unspecified),-58%,10µM*,16µM*,-2%,?,-22
C=CCn1c(COc2cc(C)ccc2C(C)C)nnc1SCC(=O)c1c(N)n(C)c(=O)n(C)c1=O,15%,?,23µM*,?,22%,0
COCCN(Cc1ccccc1)C(=S)Nc1ccc(OC(F)F)cc1,-9%,0%,?,-2%,-20%,-29
SMILES,HT1080 IDH1KD tx,DT40 TDP1 CPT,TDP1 cell noCPT,ELG1 repair inh,HT1080-NT tox,IL1B secr inh
C=COC(=O)NC1CCc2cc(OC)c(OC)c(OC)c2-c2ccc(SC)c(=O)cc21 (stereo unspecified),?,0.026µM*,0.016µM*,·,0.18µM*,43
CC1(C)CC(=O)C2=C(C1)NC(SCC(=O)Nc1ccccc1)=C(C#N)C21CCCCC1,-16%,?,?,?,?,?
COc1ccc(NC(=O)COC(=O)c2cc([N+](=O)[O-])ccc2N2CCOCC2)cc1,-1%,-21%,-1%,4%,-5%,9
O=C(CSc1nnnn1-c1ccccc1Cl)Nc1ccc2c(c1)OCCO2,0%,16µM*,21µM*,?,0%,0
Cc1cccc(NC(=O)C(C)OC(=O)c2ccccc2NS(=O)(=O)c2cc(C)c(C)c([N+](=O)[O-])c2)c1 (stereo unspecified),-5%,16µM*,?,?,-4%,4
C=CCC[C@H](Cc1ccc(F)cc1)C(=O)OC[C@@H](Cc1c[nH]c2ccccc12)NC(=O)[C@@H](CC=C)CC(=O)NCCO,?,?,?,?,?,-17
C[C@@]12C(=O)N(Cc3ccc(-c4ccccc4)cc3)CC(=O)N1[C@H](/C=C/c1ccccc1)[C@@H]1C(=O)N(c3ccccc3)C(=O)[C@@H]12,-11%,?,23µM*,-6%,-29%,-7
CN1CCc2ccc(NC(=O)c3ccc(C(F)(F)F)cc3)cc2C1,-12%,-19%,0%,?,-18%,4
Cc1cc2nc(-c3cccc(Br)c3)c(Cc3ccsc3)n2c(C)c1Br,-16%,?,?,·,-6%,24
COC(=O)CSC1=C(C#N)C(c2ccc(F)cc2)CC(=O)N1 (stereo unspecified),-5%,-9%,?,-12%,-4%,19
CN1CCN(c2ccc(C(=O)c3ccc(Br)cc3)cc2[N+](=O)[O-])CC1,?,?,15µM*,-3%,-12%,-220*
